Reference: the supplement of paper PMC6992640

The compounds below were run on WHIM30 (cells of a triple-negative basal-like breast cancer xenograft) (assay: cell viability of combination (% of vehicle); higher = less cytotoxic). Conditions: 1 µM; 72 h; partner dose: 10 nM.
Experimental: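 PDX cells were treated for 72 h with each drug at 1 µM plus carfilzomib (10 nM; 100 nM for WHIM2). Luciferase viability is expressed as percent of vehicle.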

SMILES | cell viability of combination
CCN1CCN(Cc2ccc(Nc3ncc(F)c(-c4cc(F)c5nc(C)n(C(C)C)c5c4)n3)nc2)CC1.CS(=O)(=O)O + CC(C)C[C@H](NC(=O)[C@H](CCc1ccccc1)NC(=O)CN1CCOCC1)C(=O)N[C@@H](Cc1ccccc1)C(=O)N[C@@H](CC(C)C)C(=O)[C@@]1(C)CO1 [Carfilzomib] | 23.6
CC(C)CC(NC(=O)C(CCc1ccccc1)NC(=O)CN1CCOCC1)C(=O)NC(Cc1ccccc1)C(=O)NC(CC(C)C)C(=O)C1(C)CO1 (stereo not given) [Carfilzomib (PR-171)] + CC(C)C[C@H](NC(=O)[C@H](CCc1ccccc1)NC(=O)CN1CCOCC1)C(=O)N[C@@H](Cc1ccccc1)C(=O)N[C@@H](CC(C)C)C(=O)[C@@]1(C)CO1 [Carfilzomib] | 9.47
COc1cc2nccc(Oc3ccc(NC(=O)NC4CC4)c(Cl)c3)c2cc1C(N)=O [Lenvatinib (E7080)] + CC(C)C[C@H](NC(=O)[C@H](CCc1ccccc1)NC(=O)CN1CCOCC1)C(=O)N[C@@H](Cc1ccccc1)C(=O)N[C@@H](CC(C)C)C(=O)[C@@]1(C)CO1 [Carfilzomib] | 21.9
COc1cc2c(Oc3ccc4[nH]c(C)cc4c3F)ncnc2cc1OCCCN1CCCC1 [Cediranib (AZD217)] + CC(C)C[C@H](NC(=O)[C@H](CCc1ccccc1)NC(=O)CN1CCOCC1)C(=O)N[C@@H](Cc1ccccc1)C(=O)N[C@@H](CC(C)C)C(=O)[C@@]1(C)CO1 [Carfilzomib] | 11.6
COC(=O)C12CCC(C)(C)CC1C1C(=O)C=C3C4(C)C=C(C#N)C(=O)C(C)(C)C4CCC3(C)C1(C)CC2 (stereo not given) [Bardoxolone methyl] + CC(C)C[C@H](NC(=O)[C@H](CCc1ccccc1)NC(=O)CN1CCOCC1)C(=O)N[C@@H](Cc1ccccc1)C(=O)N[C@@H](CC(C)C)C(=O)[C@@]1(C)CO1 [Carfilzomib] | 14.3
CNC(=O)c1cc(Oc2ccc(NC(=O)Nc3ccc(Cl)c(C(F)(F)F)c3)c(F)c2)ccn1 [Regorafenib] + CC(C)C[C@H](NC(=O)[C@H](CCc1ccccc1)NC(=O)CN1CCOCC1)C(=O)N[C@@H](Cc1ccccc1)C(=O)N[C@@H](CC(C)C)C(=O)[C@@]1(C)CO1 [Carfilzomib] | 22.4
CNCCC(Oc1ccc(C(F)(F)F)cc1)c1ccccc1.Cl (stereo not given) [Fluoxetine HCl] + CC(C)C[C@H](NC(=O)[C@H](CCc1ccccc1)NC(=O)CN1CCOCC1)C(=O)N[C@@H](Cc1ccccc1)C(=O)N[C@@H](CC(C)C)C(=O)[C@@]1(C)CO1 [Carfilzomib] | 16.3
COc1cc2c(Nc3ccc(Br)cc3F)ncnc2cc1OCC1CCN(C)CC1 [Vandetanib (ZD6474)] + CC(C)C[C@H](NC(=O)[C@H](CCc1ccccc1)NC(=O)CN1CCOCC1)C(=O)N[C@@H](Cc1ccccc1)C(=O)N[C@@H](CC(C)C)C(=O)[C@@]1(C)CO1 [Carfilzomib] | 15.1
Nc1ccn(C2OC(CO)C(O)C2O)c(=O)n1 (stereo not given) [Cytarabine] + CC(C)C[C@H](NC(=O)[C@H](CCc1ccccc1)NC(=O)CN1CCOCC1)C(=O)N[C@@H](Cc1ccccc1)C(=O)N[C@@H](CC(C)C)C(=O)[C@@]1(C)CO1 [Carfilzomib] | 19.3
CCc1c(Cl)c(O)c(Cl)c(O)c1C(=O)OC1C(C)OC(OCC2=CC=CCC(O)C(C)=CC(CC)C(OC3OC(C)(C)C(OC(=O)C(C)C)C(O)C3O)C(C)=CC(C)=CCC(C(C)O)OC2=O)C(OC)C1O (stereo not given) [Fidaxomicin] + CC(C)C[C@H](NC(=O)[C@H](CCc1ccccc1)NC(=O)CN1CCOCC1)C(=O)N[C@@H](Cc1ccccc1)C(=O)N[C@@H](CC(C)C)C(=O)[C@@]1(C)CO1 [Carfilzomib] | 21.2
C=C(c1ccc(C(=O)O)cc1)c1cc2c(cc1C)C(C)(C)CCC2(C)C [Bexarotene] + CC(C)C[C@H](NC(=O)[C@H](CCc1ccccc1)NC(=O)CN1CCOCC1)C(=O)N[C@@H](Cc1ccccc1)C(=O)N[C@@H](CC(C)C)C(=O)[C@@]1(C)CO1 [Carfilzomib] | 25.7
O=C1C=CC=CC1=C1NC(=C2C=CC=CC2=O)N(c2ccc(C(=O)O)cc2)N1 [Deferasirox] + CC(C)C[C@H](NC(=O)[C@H](CCc1ccccc1)NC(=O)CN1CCOCC1)C(=O)N[C@@H](Cc1ccccc1)C(=O)N[C@@H](CC(C)C)C(=O)[C@@]1(C)CO1 [Carfilzomib] | 23.7
CN(C)CC=CC(=O)Nc1cc2c(Nc3ccc(F)c(Cl)c3)ncnc2cc1OC1CCOC1 (stereo not given) [Afatinib (BIBW2992)] + CC(C)C[C@H](NC(=O)[C@H](CCc1ccccc1)NC(=O)CN1CCOCC1)C(=O)N[C@@H](Cc1ccccc1)C(=O)N[C@@H](CC(C)C)C(=O)[C@@]1(C)CO1 [Carfilzomib] | 12.3
Cc1ccc(-n2[nH]c(C)c(NN=C3C=CC=C(c4cccc(C(=O)O)c4)C3=O)c2=O)cc1C [Eltrombopag] + CC(C)C[C@H](NC(=O)[C@H](CCc1ccccc1)NC(=O)CN1CCOCC1)C(=O)N[C@@H](Cc1ccccc1)C(=O)N[C@@H](CC(C)C)C(=O)[C@@]1(C)CO1 [Carfilzomib] | 19.8
CC(C)(C)c1ccc(C(O)CCCN2CCC(C(O)(c3ccccc3)c3ccccc3)CC2)cc1 (stereo not given) [Terfenadine] + CC(C)C[C@H](NC(=O)[C@H](CCc1ccccc1)NC(=O)CN1CCOCC1)C(=O)N[C@@H](Cc1ccccc1)C(=O)N[C@@H](CC(C)C)C(=O)[C@@]1(C)CO1 [Carfilzomib] | 15.5
COCCOC(=O)C1=C(C)NC(C)=C(C(=O)OCC=Cc2ccccc2)C1c1cccc([N+](=O)[O-])c1 (stereo not given) [Cilnidipine] + CC(C)C[C@H](NC(=O)[C@H](CCc1ccccc1)NC(=O)CN1CCOCC1)C(=O)N[C@@H](Cc1ccccc1)C(=O)N[C@@H](CC(C)C)C(=O)[C@@]1(C)CO1 [Carfilzomib] | 19.2
CC1(COc2ccc3c(c2)ncn3-c2ccc3cccc(N4CCC(N)CC4)c3n2)COC1 + CC(C)C[C@H](NC(=O)[C@H](CCc1ccccc1)NC(=O)CN1CCOCC1)C(=O)N[C@@H](Cc1ccccc1)C(=O)N[C@@H](CC(C)C)C(=O)[C@@]1(C)CO1 [Carfilzomib] | 64.3
CNCCCC12CCC(c3ccccc31)c1ccccc12.Cl [Maprotiline HCl] + CC(C)C[C@H](NC(=O)[C@H](CCc1ccccc1)NC(=O)CN1CCOCC1)C(=O)N[C@@H](Cc1ccccc1)C(=O)N[C@@H](CC(C)C)C(=O)[C@@]1(C)CO1 [Carfilzomib] | 16
Nc1ncn(C2OC(CO)C(O)C2O)c(=O)n1 (stereo not given) [5-Azacytidine] + CC(C)C[C@H](NC(=O)[C@H](CCc1ccccc1)NC(=O)CN1CCOCC1)C(=O)N[C@@H](Cc1ccccc1)C(=O)N[C@@H](CC(C)C)C(=O)[C@@]1(C)CO1 [Carfilzomib] | 20.7
CCc1oc2ccccc2c1C(=O)c1cc(Br)c(O)c(Br)c1 [Benzbromarone] + CC(C)C[C@H](NC(=O)[C@H](CCc1ccccc1)NC(=O)CN1CCOCC1)C(=O)N[C@@H](Cc1ccccc1)C(=O)N[C@@H](CC(C)C)C(=O)[C@@]1(C)CO1 [Carfilzomib] | 20.1
